Measured values reported in PubChem BioAssay (EPA / NIEHS).
Inconclusive results are not listed. Calls of active or inactive are those of the source. How the source made its calls: active means hit-call score of the fitted dose curve at least 0.9, where 1 is the maximum; inconclusive means response in the unintended direction; inactive means score below 0.9.

assay: Tanguay_ZF_120hpf_OTIC_legacy: (Legacy) Oregon State University Tanguay Lab 120 Hour Post-fertilization zebrafish Assay for Otic Vesicle Malformation (AID 2283639)
Summary of the method: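 Binary scoring of otic vesicle defects at 120 hpf in zebrafish (Tropical 5D) held under static exposure at 28C, sealed and shaded, with final DMSO 0.64%. Embryos dying by 24 or 120 hpf excluded; fitted positively against DMSO.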

| Compound | outcome |
| --- | --- |
| CCCCCOC(=O)COc1cc(N2C(=O)C3=C(CCCC3)C2=O)c(F)cc1Cl | inactive |
| CCSC(=O)N(CC(C)C)CC(C)C | inactive |
| CCC(C)OC(=O)N1CCCCC1CCO (centres undefined) | inactive |
| CCCCCCC(C)OC(=O)COc1nc(F)c(Cl)c(N)c1Cl (centres undefined) | inactive |
| CCCN(CCC)c1c([N+](=O)[O-])cc(C(F)(F)F)c(N)c1[N+](=O)[O-] | inactive |
| O=C(O)C1(C(=O)Nc2ccc(Cl)cc2Cl)CC1 | inactive |
| CCCCOC(=O)C(C)Oc1ccc(Oc2ccc(C(F)(F)F)cn2)cc1 (centres undefined) | inactive |
| CCOC(=O)C(C)Oc1ccc(Oc2cnc3cc(Cl)ccc3n2)cc1 (centres undefined) | inactive |
| COc1c(Cl)ccc(Cl)c1C(=O)O | inactive |
| CCCCOCCOCCOCc1cc2c(cc1CCC)OCO2 | inactive |
| S=C([S-])NCCNC(=S)[S-].[Mn+2] | inactive |
| CCCOC(=O)c1ccc(C(=O)OCCC)nc1 | inactive |
| CCOC(=O)COc1cc(-n2ncc(C(F)(F)F)c(C)c2=O)c(F)cc1Cl | inactive |
| CCOC(=O)NCCOc1ccc(Oc2ccccc2)cc1 | inactive |
| CCCCOC(=O)[C@@H](C)Oc1ccc(Oc2ccc(C(F)(F)F)cn2)cc1 | inactive |
| Cc1nn(C)c(Oc2ccccc2)c1C=NOCc1ccc(C(=O)OC(C)(C)C)cc1 | inactive |
| CCOC(=O)C(C)Oc1ccc(Oc2nc3ccc(Cl)cc3o2)cc1 (centres undefined) | inactive |
| CCNc1nc(N)nc(Cl)n1 | inactive |

assay: Tanguay_ZF_120hpf_PE_legacy: (Legacy) Oregon State University Tanguay Lab 120 Hour Post-fertilization zebrafish Assay for Pericardial Edema (AID 2283640);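 on AC50: potency for increased incidence of pericardial edema versus DMSO baseline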
Summary of the method: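 Tropical 5D wild-type zebrafish embryos were exposed statically to 120 hpf at 28C, sealed and foil-covered, in 0.64% DMSO final. Pericardial edema was scored present/absent by brightfield microscopy; dead embryos were not scored.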

| Compound | outcome | AC50 |
| --- | --- | --- |
| CCCCCOC(=O)COc1cc(N2C(=O)C3=C(CCCC3)C2=O)c(F)cc1Cl | inactive |  |
| CCSC(=O)N(CC(C)C)CC(C)C | inactive |  |
| CCC(C)OC(=O)N1CCCCC1CCO (centres undefined) | inactive |  |
| CCCCCCC(C)OC(=O)COc1nc(F)c(Cl)c(N)c1Cl (centres undefined) | inactive |  |
| CCCN(CCC)c1c([N+](=O)[O-])cc(C(F)(F)F)c(N)c1[N+](=O)[O-] | inactive |  |
| COC(=O)c1ccccc1C(=O)O | inactive |  |
| O=C(O)C1(C(=O)Nc2ccc(Cl)cc2Cl)CC1 |  | 41.9 µM (active) |
| CCCCOC(=O)C(C)Oc1ccc(Oc2ccc(C(F)(F)F)cn2)cc1 (centres undefined) | inactive |  |
| CCOC(=O)C(C)Oc1ccc(Oc2cnc3cc(Cl)ccc3n2)cc1 (centres undefined) | inactive |  |
| CCCOC(=O)NCCCN(C)C | inactive |  |
| CC(C)(C)[C@@H](O)[C@@H](Cc1ccc(Cl)cc1)n1cncn1 |  | 45.9 µM (active) |
| COc1c(Cl)ccc(Cl)c1C(=O)O | inactive |  |
| C=CCOC(Cn1ccnc1)c1ccc(Cl)cc1Cl (centres undefined) | inactive |  |
| CCCN(CCC)C(=O)SCC | inactive |  |
| CCCCOCCOCCOCc1cc2c(cc1CCC)OCO2 |  | 26.2 µM (active) |
| S=C([S-])NCCNC(=S)[S-].[Mn+2] | inactive |  |
| CCCOC(=O)c1ccc(C(=O)OCCC)nc1 | inactive |  |
| CCOC(=O)COc1cc(-n2ncc(C(F)(F)F)c(C)c2=O)c(F)cc1Cl | inactive |  |
| CCOC(=O)NCCOc1ccc(Oc2ccccc2)cc1 | inactive |  |
| COC(=O)c1ccc(I)cc1S(=O)(=O)NC(=O)Nc1nc(C)nc(OC)n1 | inactive |  |
| CCCCOC(=O)[C@@H](C)Oc1ccc(Oc2ccc(C(F)(F)F)cn2)cc1 | inactive |  |
| Cc1nn(C)c(Oc2ccccc2)c1C=NOCc1ccc(C(=O)OC(C)(C)C)cc1 | inactive |  |
| OB(O)O | inactive |  |
| CCOC(=O)C(C)Oc1ccc(Oc2nc3ccc(Cl)cc3o2)cc1 (centres undefined) | inactive |  |
| COC(=O)CSc1cc(N=c2sc(=O)n3n2CCCC3)c(F)cc1Cl | inactive |  |
| CCNc1nc(N)nc(Cl)n1 | inactive |  |
